PubChem BioAssay (NCATS)
Several values for one entry are separate records, joined by “and”; a condition that tells them apart may be missing. Equal entries are not always repeated. Results filed as inconclusive are left out. A number with no mark means an inactive call. Activity calls are given as the source filed them. Calls come from the whole dose curve; as a rule, active = well fitted curve in the direction sought with a large enough effect; inconclusive = small, poorly fitted or top-dose-only effect, or another doubt; inactive = no such curve, though single readings can be large or run the other way.

assay: qHTS Assay for Identifying Gametocytocidal Compounds (AID 743244);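 for max response: actives lower the fluorescent signal which means gametocytes are killed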; conditions: P. falciparum 3D7 stage III-V gametocytes, alamarBlue, 72 h; max response: active compounds read low
Summary of the method: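 Viability read-out was resazurin reduction (alamarBlue, 24 h) measured at Ex 525/Em 598 nm. Beforehand, late-stage (III-V) 3D7 P. falciparum gametocytes at 20,000 cells/well were incubated with compound 72 h at 37C under 5% CO2.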
% is set by controls: 0 for no effect and ±100 for the full control effect; potency is the fitted concentration of half-maximal effect.

SMILES | max response | Potency
COC1=C(OC)C(=O)C(C/C=C(\C)CC/C=C(\C)CC/C=C(\C)CC/C=C(\C)CC/C=C(\C)CC/C=C(\C)CC/C=C(\C)CC/C=C(\C)CC/C=C(\C)CCC=C(C)C)=C(C)C1=O | 1.6% and -2.73% | –
CN[C@@H]1[C@H](O[C@H]2[C@H](O[C@H]3[C@H](O)[C@@H](O)[C@H](N=C(N)N)[C@@H](O)[C@@H]3N=C(N)N)O[C@@H](C)[C@]2(O)C=O)O[C@@H](CO)[C@H](O)[C@H]1O | 14.8% | –
CO/N=C(\C(=O)N[C@@H]1C(=O)N2C(C(=O)O)=C(CSc3nnnn3C)CS[C@H]12)c1csc(N)n1 | 2.87% | –
NC(=O)Oc1ccc(Cc2ccccc2)cc1 | -7.34% | –
CC(C)c1ncc([N+](=O)[O-])n1C | 3.27% | –
O=C(O)CCC(=O)c1ccc(-c2ccccc2)cc1 | 1.84% | –
C=C1CC[C@H](O)C/C1=C\C=C1/CCC[C@]2(C)[C@@H]([C@H](C)CCCC(C)C)CC[C@@H]12 | 7.84% | –
C/C(=C\C(=O)OCCCCCCCCC(=O)O)C[C@@H]1OC[C@H](C[C@@H]2O[C@H]2[C@@H](C)[C@H](C)O)[C@@H](O)[C@H]1O | -6.76% | –
CC(=C\c1ccccc1)/C=C1/SC(=S)N(CC(=O)O)C1=O | 8.93% | –
CCCCC[C@H](O)/C=C/[C@@H]1[C@H]2C/C(=C/CCCC(=O)O)O[C@H]2C[C@H]1O | 18.5% | –
CC(C)(CO)[C@@H](O)C(=O)NCCC(=O)NCCSSCCNC(=O)CCNC(=O)[C@H](O)C(C)(C)CO | 8.29% | –
CC(C)=CCC/C(C)=C/CC/C(C)=C/CC/C(C)=C/CC1=C(C)C(=O)c2ccccc2C1=O | – | 7.94 µM (active)
CC1(C)S[C@@H]2[C@H](N3C(=O)C(c4ccccc4)NC3(C)C)C(=O)N2[C@H]1C(=O)O (some centres not stated) | 5.31% | –
O=C1c2ccccc2C(=O)C1c1ccc(Cl)cc1 | 13.7% | –
CC(C)C[C@H](NC(=O)[C@@H](Cc1c[nH]c2ccccc12)NC(=O)[C@H](Cc1ccc(O)cc1)NC(=O)[C@H](CO)NC(=O)[C@H](Cc1c[nH]c2ccccc12)NC(=O)[C@H](Cc1cnc[nH]1)NC(=O)[C@@H]1CCC(=O)N1)C(=O)N[C@@H](CCCN=C(N)N)C(=O)N1CCC[C@@H]1C(=O)NCC(N)=O | -1.22% | –
O=C(O)c1ccc(OCCn2ccnc2)cc1 | 0.359% | –
O=C1CCC(c2ccccc2)(C2CCN(Cc3ccccc3)CC2)C(=O)N1 (configuration not stated) | 0.775% | –
CC(C)[C@@H]1CC[C@@H](C)C[C@H]1OC(=O)c1ccccc1O | 9.93% | –
CCCCC(=O)O[C@H]1CC[C@H]2[C@@H]3CCc4cc(O)ccc4[C@H]3CC[C@]12C | -1.51% | –
CC(C)(C)C(=O)OCC(=O)[C@H]1CC[C@H]2[C@@H]3CCC4=CC(=O)CC[C@]4(C)[C@H]3CC[C@]12C | 6.08% | –
CC(C)(COP(=O)(O)OP(=O)(O)OC[C@H]1O[C@@H](n2cnc3c(N)ncnc32)[C@H](O)[C@@H]1OP(=O)(O)O)C(O)C(=O)NCCC(=O)NCCS (some centres not stated) | -9.49% | –
CC(=O)Nc1c(I)c(C(=O)N[C@H]2C(O)O[C@H](CO)[C@@H](O)[C@@H]2O)c(I)c(N(C)C(C)=O)c1I (some centres not stated) | 5.57% | –
